# In the library only some 4.4% were active in any assay of this set; here they are far more common.
# tim23-1 inh: growth inhibitors of tim23-1 mutant yeast. hit rate 1.3% among 330,000. inhibition, % at 20 µM. S. cerevisiae tim23-1 growth, BacTiter-Glo luminescence, 24 h;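 active = growth inhibition of the mutant yeast at or above 50%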;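 note: temperature-sensitive mutant grown at 25 °C; plate controls were DMSO-treated mutant yeast for no effect and medium wells lacking yeast for full effect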
# Mot1-301 SUMO: SUMOylation pathway inhibition by Mot1-301 growth rescue; S. cerevisiae Mot1-301 growth rescue, ATP luminescence, 38.5C; percent above DMSO median, 100 means doubled; hit rate 1% among 320,000; AID 2716; growth rescue, % at 18.8 µM;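 active = every valid replicate shows activation above 250% relative to neutral control wells; inactive = the rest, any valid replicate at or below 250%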;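 note: OY570 slx delta 5 strain wells were the positive control but not used for scaling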
# PfHsp90 set2: growth inhibition of yeast expressing Plasmodium Hsp90; S. cerevisiae expressing PfHsp90, BacTiter-Glo ATP, 48 h; yeast lacking PDR1 and PDR3 efflux regulators; inhibition, % at 9.4 µM; hit rate 0.32% among 310,000; AID 504621;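 active = every replicate shows inhibition above about 80%, whatever the replicate mean, limit read from the data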;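 note: 0% = DMSO neutral controls and 100% = 20 µM radicicol positive controls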
# tim10-1 inh: tim10-1 yeast growth inhibition | inhibition, % at 20 µM | S. cerevisiae tim10-1 ts strain growth, BacTiter-Glo, 24 h | hit rate 2.2% among 330,000;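 active = inhibition of at least 40%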;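 note: mutant grown at 25 °C; 0% = DMSO wells with yeast and 100% = wells holding no yeast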
# TIM10 inh: TIM10 yeast growth inhibition. S. cerevisiae TIM10 strain growth, BacTiter-Glo luminescence, 24 h. inhibition, % at 10 µM. hit rate 1.4% among 330,000;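 active = inhibition of 40% or more at the single tested concentration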;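 note: wild-type TIM10 isogenic control strain grown at permissive 25 °C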
# tim10-1 confirm: confirmation of tim10-1 mutant yeast growth inhibitors. AID 463213. S. cerevisiae tim10-1 ts strain growth, BacTiter-Glo, 24 h. hit rate 56% among 7,400. shares compounds with tim10-1 inh. inhibition, % at 20 µM;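 active = inhibition of yeast growth at or above a set limit in either of two repeat tests at 20 µM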;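 note: tim10-1 mutant grown at permissive 25 °C to find synthetic lethal compounds; 0% = DMSO yeast wells and 100% = medium wells without yeast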
# The depositor's hits bear a star; · = no result given.
SMILES,tim23-1 inh,Mot1-301 SUMO,PfHsp90 set2,tim10-1 inh,TIM10 inh,tim10-1 confirm
Cc1cccc(N2CCN(CC(=O)Nc3ccc(S(=O)(=O)N4CCOCC4)cc3)CC2)c1C,23,-5,-14,41*,22,19
Cc1ccccc1OCC(=O)NNC(=S)NC(=O)c1ccccc1[N+](=O)[O-],34,0,0,42*,15,25
Cc1nc(SCC(=O)NCC2CCCO2)c2cc(-c3ccccc3)sc2n1 (centres undefined),33,19,2,-21,-6,·
COc1ccc(S(=O)(=O)NN(C)c2ncc(C(F)(F)F)cc2Cl)cc1,15,24,5,40*,7,15
Cc1ccc(C)c(NC(=O)CN(C)C(=O)c2cc3c(s2)CCCCC3)c1,-8,7,4,6,-5,·
Nc1nnc(-c2ccccc2)s1,21,-25,-1,92*,5,8
Cc1ccc2c(CN3CCCCC3)cc(=O)oc2c1,4,-3,-20,-3,3,·
S=C(NCCC(c1ccccc1)c1ccccc1)Nc1cccc(Cl)c1,32,-9,-20,40*,33,17
C=C(C)COc1ccc(-c2[nH]ncc2-c2ccccc2OC)c(O)c1,25,4,-44,39,11,·
CC(Oc1cccc2ccccc12)C(=O)N/N=C/c1cccnc1 (centres undefined),22,-15,2,44*,7,-3
Cc1ccc(OCCCCN2CCC(C)CC2)cc1,-2,70,2,-8,-20,·
Cc1ccc2c(c1)-c1c(ssc1=S)C(C)(C)N2C(=O)CSC1=NCCS1,33,20,-7,43*,29,38*
CCOC(=O)/C=C/C(=O)OCC(=O)Nc1ccc(C)cc1,34,0,17,41*,29,37*
Cc1ccccc1-c1nnc(SCC(=O)NC2CCS(=O)(=O)C2)n1C (centres undefined),9,21,-1,3,1,·
O=C1CN(C(=O)/C=C/c2cccc(Cl)c2)c2ccccc2N1,22,8,2,41*,27,34*
COc1ccc(C)cc1S(=O)(=O)NC1CCCCCC1,31,-13,-24,27,15,·
Cc1ccc(-n2ncc3c(NCc4ccc5c(c4)OCO5)ncnc32)c(C)c1,9,-10,8,41*,-11,2
Cn1cnnc1SCC(=O)NCCc1ccc(Cl)cc1Cl,-2,-7,-16,-8,6,·
O=C(NC1CCCCC1)C(c1cccs1)N(Cc1cccs1)C(=O)c1cccs1 (centres undefined),25,50,-10,45*,27,26*
CC(=O)c1ccc(N/N=C2/CCCNC2=O)cc1,8,3,6,-2,17,·
Cc1ccc(NC(=O)C2CCN(C(=O)NCc3ccccc3)CC2)cc1C,14,2,16,4,-12,·
CCOC(=O)[C@H]1[C@H]2COc3ccc(Cl)cc3[C@@H]2N2C(=O)CN(Cc3ccco3)C(=O)[C@@]12C,1,-2,-10,18,9,·
O=C(CN1CCc2ccccc2C1)Nc1ccccc1C(=O)NC1CC1,16,·,6,17,16,·
Cc1sc(NC(=O)C2C3CCC(O3)C2C(=O)O)nc1-c1ccc(CC(C)C)cc1 (centres undefined),27,1,-9,41*,19,13
Cc1ccc2[nH]c(C(=O)N3CCCC(Nc4ccc(F)cc4)C3)cc2c1 (centres undefined),36,2,9,51*,17,3
SMILES,tim23-1 inh,Mot1-301 SUMO,PfHsp90 set2,tim10-1 inh,TIM10 inh,tim10-1 confirm
Cc1ccc(N(CC(=O)NCc2ccccc2)C(=O)CCC(=O)Nc2ccccn2)cc1,7,-5,38,9,-14,·
CC(C)(C)c1ccc(OCCOc2ccc(C(C)(C)C)cc2NC=O)c(NC=O)c1,43,1,-18,47*,22,20
COc1ccc(-c2cn3c(C)c(C(=O)N4CCN(c5ccccc5)CC4)sc3n2)cc1,·,·,15,·,·,·
CCOC(=O)c1cccc(NC(=O)c2cc(C)nn2-c2ccccc2)c1,27,-20,10,29,17,·
N/C(=N\OC(=O)Cc1ccc([N+](=O)[O-])cc1)c1cccc(Br)c1,24,-11,·,58*,13,50*
Cc1nn(-c2ccccc2)c2nc(C(F)F)cc(C(F)F)c12,-3,4,-7,-26,-27,·
O=C(CN1CCC(n2nnc3cc(F)ccc32)CC1)Nc1ccc2c(c1)CCC2,17,-14,-19,47*,14,22
COc1ccc(-c2cc(-c3ccccc3)c(C#N)c(SCC(=O)Nc3ncc(C)s3)n2)cc1,21,278,-19,42*,10,19
Cc1cc(SCC(=O)c2cccs2)nc2c(C)cccc12,11,-18,-5,3,21,·
COc1ccc(NS(=O)(=O)c2cc(-c3cnc(C4CC4)o3)ccc2C)cc1,38,21,11,44*,-1,-8
O=C1[C@@H]2[C@@H]3C[C@@H]([C@H]4ON=C(c5ccc(Cl)cc5Cl)[C@@H]34)[C@@H]2C(=O)N1C1CCCCC1,41,26,-1,52*,13,34*
COC1=C(Nc2ccc(OC)cc2)C(=O)c2ccccc2C1=O,40,256,27,40*,1,19
O=C(COC(=O)C1COc2ccccc2O1)NC(=O)NC1CCCCC1 (centres undefined),15,9,2,8,17,·
COc1ccc(/C(C)=N/OCC(=O)Nc2nc3ccccc3s2)cc1,43,3,4,42*,11,29*
O=C(c1ccccc1)C1CC=CCC1C(=O)c1ccccc1 (centres undefined),·,·,-6,·,·,·
COc1ccc(Cl)cc1NC(=O)CSc1nnc(COc2ccccc2)n1C,20,-10,-34,46*,16,17
Brc1ccc(-c2cnco2)cc1,17,-7,·,0,-2,·
OCCNc1ncnc2c1sc1nc(N3CCOCC3)c3c(c12)CCC3,35,-4,-43,49*,18,25
CC(C)N=C1NN=C(c2ccc(Cl)c(Cl)c2)CS1,36,·,-8,48*,12,25
CC(C)N(C(=O)[C@H]1C[C@H](CC(=O)NCCC2=CCCCC2)C(=O)N2CCc3c([nH]c4cc(-c5ccco5)ccc34)[C@]12C)C(C)C,36,·,24,18,1,·
COc1ccc(C(=O)N/C(=C\c2cc(OC)c(OC)cc2[N+](=O)[O-])C(=O)NCC(=O)O)cc1,-8,11,-10,20,4,·
COc1cccc(-c2nnc3sc(-c4ccc(C)cc4)nn23)c1,27,4,·,-1,2,·
O=C(Oc1ccc(C(=S)N2CCOCC2)cc1)c1ccccc1[N+](=O)[O-],29,-5,-4,42*,29,37*
COc1ccc(-c2[nH]ncc2-c2ccc3c(c2)OCCO3)c(O)c1,46,-9,·,40*,35,28
